Test results as given in PubChem BioAssay AID1961 (Sanford-Burnham Center for Chemical Genomics, 2009).
Out of some 290,000 compounds screened, about 140 (0.048%) were called active. The sample holds actives, similar compounds and a random draw of the others, so the mix is not that of the screen.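 Rule for the calls: active = activation above 40% with more than 50 cells counted in the well; inconclusive = wells holding fewer than 50 cells, flagged as toxic or sparse; inactive = the rest.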

Legend:
[1] = selective activators of receptor GPR55 – imaging, U2OS cells, beta-arrestin-GFP redistribution, primary screen (AID 1961); settings: measured here: cytotoxicity, cells analyzed, at 10 µM;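 note: U2OS osteosarcoma cells stably expressing GPR55 and beta-arrestin-GFP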;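 for activation: plate controls were DMSO negative control for no effect and LPI positive control for full effect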
[2] = molecular target: G-protein coupled receptor 55 (Homo sapiens) (UniProt Q9Y2T6); test: as above; settings: at 10 µM, stronger effect = higher value
G-protein coupled receptor 55 (Homo sapiens), sequence (Q9Y2T6 whole entry, looked up): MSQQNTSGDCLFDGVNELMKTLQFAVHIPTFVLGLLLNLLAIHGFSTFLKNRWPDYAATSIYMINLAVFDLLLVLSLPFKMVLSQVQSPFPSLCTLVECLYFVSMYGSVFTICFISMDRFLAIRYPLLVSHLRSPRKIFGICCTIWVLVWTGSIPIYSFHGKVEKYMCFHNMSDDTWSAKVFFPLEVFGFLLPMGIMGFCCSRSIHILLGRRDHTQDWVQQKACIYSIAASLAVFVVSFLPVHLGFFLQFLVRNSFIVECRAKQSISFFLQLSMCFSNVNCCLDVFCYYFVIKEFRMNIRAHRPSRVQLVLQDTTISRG

Structure (SMILES)	cell count [1] [cells]	activation [2]
Cc1cccc2cc3c(N)c(C(=O)N4CCc5ccccc54)sc3nc12	347	44.1% (active)
COc1ccc(CN2C(=O)c3cccc4cccc(c34)C2=O)cc1	353	-0.1% (inactive)
FC(F)(F)c1cc(C(F)(F)F)c2ccc(N/N=C/c3ccccc3)nc2n1	408	-0.3% (inactive)
CC(C)CC(=O)Nc1nnc(S(=O)(=O)N(C)Cc2ccco2)s1	342	-0.2% (inactive)
CCOc1ccc2nc(SCC(=O)N3CCCCCC3)c(C#N)cc2c1	334	-0.1% (inactive)
COc1ccc(CNC(=O)CN(C(=O)c2csnn2)c2ccccc2F)cc1	338	-0.1% (inactive)
COc1cc(OC)cc(C(=O)N2CCN(c3ccccc3F)CC2)c1	328	-0.2% (inactive)
Clc1ccc(OCc2cn3ccccc3n2)c2ncccc12	448	-0.1% (inactive)
CC(C)(C)C1=CC(=Nc2ccccc2N)C=C(C(C)(C)C)C1=O	328	-0.1% (inactive)
COc1cc(C2CC(c3ccccc3)=NN2c2ccccc2)ccc1OCC(=O)O (stereo not drawn)	329	0.9% (inactive)
O=C(N/N=C\c1cccnc1)c1ccc(Cl)cc1Cl	331	0.3% (inactive)
COc1ccc(OCc2n(CC(=O)OC3CC(C)CCC3C(C)C)c3ccccc3[n+]2C)cc1 (stereo not drawn)	350	25.5% (inactive)
O=C(O)c1ccc[nH]c1=S	381	0% (inactive)
C(=C\c1ccco1)/C1=NN(c2ccccc2)C(c2ccco2)C1 (stereo not drawn)	324	27.4% (inactive)
Nc1cc(-c2ccccc2)n2c(n1)nc1ccccc12	331	0.3% (inactive)
O=C(OCc1cc(=O)n2c(n1)sc1ccccc12)c1ccc2c(=O)n3c(nc2c1)CCC3	323	-0.1% (inactive)
Cc1cccc2nc(COc3ccc4ccccc4c3Br)cn12	340	0.4% (inactive)
CCCOCC(O)COc1ccccc1C(=O)N1CCOCC1 (stereo not drawn)	317	-0.2% (inactive)
COc1ccc(CNc2nc(-c3cccnc3)nn2S(C)(=O)=O)cc1	258	1.3% (inactive)
CCC1(C)Cc2c(sc3c2c(=O)n(C)c2nnc(SCCc4ccccc4)n32)CO1 (stereo not drawn)	322	-0.2% (inactive)

Structure (SMILES)	cell count [1] [cells]	activation [2]
Cc1ccc(C(=O)NC2(C(F)(F)F)NC(=O)N(c3ccc(Cl)cc3)C2=O)cc1 (stereo not drawn)	333	-0.3% (inactive)
CC1=NNC(=O)/C1=C\c1cn(-c2ccccc2)nc1-c1ccccc1	396	68.5% (active)
CSc1ccccc1OCc1cc(C(=O)N2CCc3sccc3C2)no1	327	-0.2% (inactive)
CCCN1C(=O)/C(=C/c2c(NCCCOCC)nc3c(C)cccn3c2=O)SC1=S	462	5.7% (inactive)
Cc1ccc(C(=O)N2CCN(c3ccccn3)CC2)cc1C	396	-0.1% (inactive)
CCCN1CCC(=O)N([C@H](CSc2ccc(C)cc2)CC(C)C)CC1	328	5.1% (inactive)
O=c1oc2ccccc2c(NCc2ccc(Cl)cc2)c1[N+](=O)[O-]	384	-0.3% (inactive)
CN(C)c1ccc(C(=O)/C=C/c2ccccc2)cc1	254	-0.3% (inactive)
c1ccc(-c2cn3nc(-c4ccccc4)c(-c4ccccc4)nc3n2)cc1	374	0.6% (inactive)
S=C(NCCc1ccccc1)N1CCN(C2CCCCC2)CC1	462	-0.1% (inactive)
CCCc1nnc2n1N=C(c1ccc(-c3cc(Cl)ccc3Cl)o1)CS2	356	142% (active)
O=S(=O)(c1cccc(-c2nn3c(-c4ccncc4)nnc3s2)c1)N1CCOCC1	342	-0.2% (inactive)
N#Cc1c2n(c(=S)n(-c3ccc(F)cc3)c1=O)CCCCC2	250	-0.3% (inactive)
Cc1sc2nc(CSc3nc4ccccc4c(=O)n3CCCN3CCOCC3)[nH]c(=O)c2c1C	341	-0.1% (inactive)
Cc1cccc(NS(=O)(=O)c2cc([N+](=O)[O-])ccc2C)n1	419	-0.1% (inactive)
COCc1cc(C)nc(N)c1C#N	359	0.1% (inactive)
CCS(=O)(=O)N1CCC(C(=O)N2CCc3ccccc3C2)CC1	361	0% (inactive)
CC(C)(C)NC(=O)CSc1nc(N)c(NC(=O)c2ccccc2F)c(=O)[nH]1	255	0% (inactive)
CN(C)c1ccc(/C=C/C(=O)c2ccccc2O)cc1	238	0.1% (inactive)
CCc1nn(CC(=O)NCCc2ccc(Cl)cc2)c(=O)c2cccn12	343	0% (inactive)

Structure (SMILES)	cell count [1] [cells]	activation [2]
Fc1cccc(NCCc2c[nH]c3ccccc23)n1	334	-0.2% (inactive)
C=CCSc1nnc2n(CCc3ccccc3)c(=O)c3c4c(sc3n12)COC(C)(C)C4	369	-0.1% (inactive)
O=C(CSc1nnc(CNc2ccc(F)cc2)n1CC1CCCO1)N1CCOCC1 (stereo not drawn)	336	0.2% (inactive)
COC(=O)c1cc(OC)c(OC)cc1NC(=O)CC1CCCCC1	320	-0.2% (inactive)
CC1=NNC(=O)/C1=C\c1cn(-c2ccccc2)nc1-c1ccc(Cl)cc1	376	30.2% (inactive)
Cc1nn2c(C(F)(F)F)c3c(nc2c1-c1ccccc1)CCC3	390	0.4% (inactive)
Cn1c(=O)c(C(=O)COC(=O)c2cc(-c3ccco3)nc3ccccc23)c(N)n(Cc2ccccc2)c1=O	365	8.3% (inactive)
CCOc1ccccc1CNC(=O)CCc1cn(CC)c2ccccc12	381	0.3% (inactive)
CCOC(=O)CS(=O)(=O)c1nc(-c2ccccc2)cc(C(F)(F)F)n1	302	49.8% (active)
Cn1c(=O)c(=O)n(C)c2cc(S(=O)(=O)N3CCN(c4ccccc4F)CC3)ccc21	328	-0.1% (inactive)
CCOC(=O)c1c(CN2CCN(CCO)CC2)n(-c2ccccc2)c2cc(Br)c(O)cc12	355	0.3% (inactive)
Cc1ccc(-c2ccc(CO)o2)cc1N	282	-0.3% (inactive)
Cc1cccc(N(CC(=O)Nc2c(C)n(C)n(-c3ccccc3)c2=O)S(C)(=O)=O)c1C	361	0% (inactive)
O=[N+]([O-])c1ccc(/C=C/C2=NN(c3ccccc3)C(c3ccco3)C2)o1 (stereo not drawn)	231	21.7% (inactive)
CC(C)Cn1c(N)c(C(=O)COC(=O)c2cc(-c3ccco3)nc3ccccc23)c(=O)n(C)c1=O	285	-0.1% (inactive)
Cc1ccc(C(=O)N2CCN(c3ccccn3)CC2)cc1Cl	384	-0.2% (inactive)
Nc1cccnc1Sc1ccc(Cl)cc1	377	0% (inactive)
CCOCCCNc1nc2c(C)cccn2c(=O)c1/C=C1\SC(=S)N(CC(C)C)C1=O	348	1% (inactive)
COc1ccc2nc(C)cc(SCC(=O)N/N=C/c3ccco3)c2c1	330	0.2% (inactive)
